Assay results from PubChem BioAssay (Tox21).
Records with an inconclusive call do not appear. Activity calls are given as the source filed them. Unless noted, the call rests on the fitted dose curve; in most records, active means well fitted curve in the direction sought with a large enough effect in the repeat runs; inconclusive means weak or mixed curves; inactive means no such curve, though single readings can be large; an effect the other way counts as inactive or inconclusive.

Tests used:
[1] = qHTS assay to identify small molecule agonists of the estrogen receptor alpha (ER-alpha) signaling pathway in the presence of an antagonist - cell viability counter screen (AID 1259386);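 further: series mostly up to about 92 µM; cells exposed to compounds for 22 h at 37 °C before the viability read; nearly all actives have a fitted effect of over 30% in size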
How it was run: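 Read-out: CellTiter-Fluor fluorescence after 1hr reagent incubation, measured in the same wells as the luciferase readout. VM7Luc4E2 cells were exposed to 15 compound concentrations with 10.0nM ICI-182,780 for 22hr at 37C.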

[2] = target: Progesterone receptor (Homo sapiens) (UniProt P06401); test: qHTS assay to identify small molecule agonists of the progesterone receptor (PR) signaling pathway (AID 1346784; calls by dose curve; further: nearly all actives have a fitted effect of over 30% in size)
How it was run: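 Reporter assay, GripTite PR-UAS-bla HEK 293T cells: 16 hr exposure to DMSO-dissolved compounds at 37C, 5% CO2, in steroid-depleted (2% charcoal-stripped FBS) medium; beta-lactamase measured by FRET fluorescence.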

[3] = target: Progesterone receptor (Homo sapiens) (UniProt P06401); test: qHTS assay to identify small molecule antagonists of the progesterone receptor (PR) signaling pathway (AID 1346795; active means well fitted inhibition curve with a large enough effect in the signal ratio in the repeat runs, not every such curve was filed as active; the % refers to the signal ratio)
How it was run: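 Stimulus R5020 at 1 nM final; cells HEK293T PR-UAS-bla; medium with 2% charcoal-stripped FBS; compound exposure 16 hr at 37C, 5% CO2; detection by FRET beta-lactamase substrate, 2 hr, room temperature.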

[4] = qHTS assay to identify small molecule antagonists of the progesterone receptor (PR) signaling pathway - cell viability counter screen (AID 1346798); further: series mostly up to about 92 µM; nearly all actives have a fitted effect of over 50% in size
How it was run: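 In the same plates used for the beta-lactamase readout, cell viability of compound- and R5020-treated PR-UAS-bla HEK293T cells (16 hr, 37C) was assessed by CellTiter-Glo luminescence.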

[5] = qHTS assay to identify small molecule agonists of the progesterone receptor (PR) signaling pathway - cell viability counter screen (AID 1346799; calls by dose curve; further: nearly all actives have a fitted effect of over 45% in size)
How it was run: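 Multiplexed viability read: CellTiter-Glo luminescence, 30 min RT, following LiveBLAzer FRET measurement on PR-UAS-bla HEK293T cells exposed to compounds 16 hr.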

[6] = qHTS assay to identify small molecule antagonists of the TGF-beta/Smad signaling pathway - cell viability counter screen (AID 1346824); further: nearly all actives have a fitted effect of over 50% in size
How it was run: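 SBE-bla HEK 293T cells were plated overnight at 37 C, then given compounds in DMSO plus TGF-beta1 (added as 0.25 ng/mL solution) for 5 hr. After the bla read, CellTiter-Glo was added to the same wells and luminescence read after 30 min at room temperature.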

[7] = qHTS assay to identify small molecule agonists of the TGF-beta/Smad signaling pathway - cell viability counter screen (AID 1346829); further: top concentration of the series differs between compounds; nearly all actives have a fitted effect of over 45% in size
How it was run: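 Same-well cytotoxicity: CellTiter-Glo added after the 2 hr room-temperature beta-lactamase substrate step, luminescence measured 30 min later; cells had 5 hr of compound at 37 C.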

[8] = qHTS assay to identify small molecule agonists of the TGF-beta/Smad signaling pathway (AID 1346859; active means well fitted activation curve with a large enough effect in the signal ratio in the repeat runs, not every such curve was filed as active; the % refers to the signal ratio; further: series mostly up to about 77 µM)
How it was run: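 Screening used HEK 293T SBE-bla cells at 4,000/well. Test agents: 5 hr, 37 C. Detection: FRET substrate, 2 hr RT, then excitation 405 nm with emissions at 460 and 530 nm.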

[9] = target: Thyrotropin-releasing hormone receptor (Homo sapiens) (UniProt P34981); test: qHTS assay to identify small molecule antagonists of the thyrotropin-releasing hormone receptor (TRHR) signaling pathway (AID 1346877; active means well fitted inhibition curve with a large enough effect in the repeat runs, not every such curve was filed as active; further: series mostly up to about 51 µM)
How it was run: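 HEK293/TRHR cells, 18 h, 37 °C; Ca2+ dye 2 h; cpd 5 min RT; TRH 1 nM final; fluorescence read 3 min, 1 s intervals; 15 concs, triplicate.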

[10] = target: Thyrotropin-releasing hormone receptor (Homo sapiens) (UniProt P34981); test: qHTS assay to identify small molecule agonists of the thyrotropin-releasing hormone receptor (TRHR) signaling pathway (AID 1346891; calls by dose curve; further: series mostly up to about 58 µM)
How it was run: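 Readout was intracellular calcium fluorescence in TRHR-Hek293 cells. Cells were incubated 18 h, dye-loaded 2 h at 37 °C, and treated with compound in agonist mode.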

[11] = Human pregnane X receptor (PXR) small molecule agonists, qHTS cell viability counter screen (AID 1346977); further: nearly all actives have a fitted effect of over 50% in size
How it was run: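 In each well, the PXR reporter HepG2 line was checked for viability: CellTiter-Fluor reagent added 23hr post-dosing, fluorescence read after 1hr incubation at 37C.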

[12] = Caspase-3/7 induction in HepG2 cells by small molecules, qHTS assay (AID 1346978); further: nearly all actives have a fitted effect of over 15% in size
How it was run: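 Wild-type HepG2 cells (2,000/well) were settled 5 h at 37 C, 5% CO2, then exposed to compounds in DMSO for 17 h. Caspase-3/7 activity was read by luminescence 30 min after adding Caspase-Glo 3/7 reagent at room temperature.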

[13] = Caspase-3/7 induction in CHO-K1 cells by small molecules, qHTS cell viability counter screen (AID 1346979); further: nearly all actives have a fitted effect of over 35% in size
How it was run: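 Following a 5hr settling period, CHO-K1 cells at 1,500 per well received DMSO-dissolved compounds. Cell viability was quantified 16hr later by CellTiter-Fluor fluorescence, measured after 1hr with reagent at 37C.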

[14] = Caspase-3/7 induction in CHO-K1 cells by small molecules, qHTS assay (AID 1346980); further: nearly all actives have a fitted effect of over 15% in size
How it was run: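 Wild-type cells were seeded at 1,500 per well and settled 5 hr at 37 C, 5% CO2, then exposed to DMSO-dissolved compounds for 17 hr. Caspase-Glo 3/7 reagent was added, and luminescence was read after 30min at room temperature.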

[15] = Caspase-3/7 induction in HepG2 cells by small molecules, qHTS cell viability counter screen (AID 1346981); further: series mostly up to about 92 µM; nearly all actives have a fitted effect of over 30% in size
How it was run: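 Fluorescence read-out of live-cell protease activity (CellTiter-Fluor) after 1 hr with reagent. This was measured in the same wells as the caspase-3/7 luminescence, on HepG2 cells exposed to DMSO-dissolved compounds for 16 hr at 37 C.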

[16] = target: Nuclear receptor subfamily 1 group I member 2 (Homo sapiens) (UniProt O75469); test: Human pregnane X receptor (PXR) small molecule agonists, qHTS assay (AID 1346982); further: nearly all actives have a fitted effect of over 35% in size
How it was run: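 HepG2 PXR-Luc reporter line, 5% charcoal-stripped FBS; 5 hr pre-incubation, compound (DMSO) 24 hr at 37 C/5% CO2; ONE-Glo 30 min RT; luminescence read-out.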

[17] = target: Acetylcholinesterase (Homo sapiens) (UniProt P22303); test: Acetylcholinesterase (AChE) small molecule antagonists: colormetric cell-based qHTS assay (AID 1347395; calls by dose curve; further: nearly all actives have a fitted effect of over 30% in size)
How it was run: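 After overnight attachment at 37 C, SH-SY5Y cells get 30 min compound exposure; detection cocktail (acetylthiocholine, DTNB) then incubates 90 min at 37 C, and absorbance reflects AChE-generated thiocholine.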

[18] = target: Nuclear receptor subfamily 1 group I member 2 (Rattus norvegicus) (UniProt Q9R1A7); test: Rat pregnane X receptor (rPXR) activation by small molecules, qHTS assay (AID 1346983); conditions: rPXR luciferase reporter cells, One-Glo luminescence, 24 h; max activation: hits give high values; further: nearly all actives have a fitted effect of over 20% in size
How it was run: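 Cell-based rPXR luciferase reporter assay, 2,000 cells per well, rested 5hr at 37 C before compound addition in DMSO, then 24 hr at 37 C. One-Glo reagent was added and luminescence read after 30 min at room temperature.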

[19] = target: Nuclear receptor subfamily 1 group I member 2 (Homo sapiens) (UniProt O75469); test: CYP3A4 induction through human pregnane X receptor (PXR) by small molecules, qHTS assay (AID 1346984); further: nearly all actives have a fitted effect of over 40% in size
How it was run: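 HepG2-derived DPX-2 line carrying PXR plus a CYP3A4-promoter luciferase reporter; cells plated 5 hr, compound-exposed 24 hr at 37C. CYP3A4 activity probed with 3uM (final) Luciferin-IPA for 3hr, then luciferase read after One-Glo.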

[20] = target: Nuclear receptor subfamily 1 group I member 2 (Homo sapiens) (UniProt O75469); test: Human pregnane X receptor (PXR) activation by small molecules, qHTS assay (AID 1346985); further: nearly all actives have a fitted effect of over 40% in size
How it was run: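 DPX-2 cells (HepG2 co-transfected with a PXR response element and a CYP3A4-promoter luciferase construct) were seeded at 2,000 per well, rested 5 hr at 37C, then exposed to DMSO-dissolved compounds for 24 hr. Activation was read as luciferase luminescence.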
On the % scale 0 is the no-effect control and ±100 the full control effect.

Sequence of Progesterone receptor (Homo sapiens) (P06401 whole entry, looked up): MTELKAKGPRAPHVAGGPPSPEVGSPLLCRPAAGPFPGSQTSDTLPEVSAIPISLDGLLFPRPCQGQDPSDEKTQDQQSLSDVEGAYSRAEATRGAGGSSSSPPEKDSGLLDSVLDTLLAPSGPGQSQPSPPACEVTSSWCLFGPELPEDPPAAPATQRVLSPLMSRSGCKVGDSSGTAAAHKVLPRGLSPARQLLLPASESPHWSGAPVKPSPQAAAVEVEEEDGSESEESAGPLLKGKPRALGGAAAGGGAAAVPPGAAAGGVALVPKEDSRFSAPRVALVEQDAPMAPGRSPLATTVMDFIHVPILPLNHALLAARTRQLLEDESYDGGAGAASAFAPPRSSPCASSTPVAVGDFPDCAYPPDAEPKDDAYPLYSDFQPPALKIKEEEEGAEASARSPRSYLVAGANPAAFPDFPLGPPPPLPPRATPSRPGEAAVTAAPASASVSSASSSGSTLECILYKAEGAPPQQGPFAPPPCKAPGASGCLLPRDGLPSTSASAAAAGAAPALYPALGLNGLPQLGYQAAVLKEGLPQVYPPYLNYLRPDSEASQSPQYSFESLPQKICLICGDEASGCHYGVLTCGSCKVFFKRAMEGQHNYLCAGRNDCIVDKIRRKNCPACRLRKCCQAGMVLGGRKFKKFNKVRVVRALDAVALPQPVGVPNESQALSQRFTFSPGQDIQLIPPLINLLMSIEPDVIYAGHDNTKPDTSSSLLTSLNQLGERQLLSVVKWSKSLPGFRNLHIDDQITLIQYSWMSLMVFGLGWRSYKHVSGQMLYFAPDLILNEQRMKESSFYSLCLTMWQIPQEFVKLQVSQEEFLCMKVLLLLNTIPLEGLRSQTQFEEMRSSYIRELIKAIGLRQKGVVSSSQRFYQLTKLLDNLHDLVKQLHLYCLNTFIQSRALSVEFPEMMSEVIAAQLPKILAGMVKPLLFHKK
Sequence of Acetylcholinesterase (Homo sapiens) (P22303 whole entry, looked up): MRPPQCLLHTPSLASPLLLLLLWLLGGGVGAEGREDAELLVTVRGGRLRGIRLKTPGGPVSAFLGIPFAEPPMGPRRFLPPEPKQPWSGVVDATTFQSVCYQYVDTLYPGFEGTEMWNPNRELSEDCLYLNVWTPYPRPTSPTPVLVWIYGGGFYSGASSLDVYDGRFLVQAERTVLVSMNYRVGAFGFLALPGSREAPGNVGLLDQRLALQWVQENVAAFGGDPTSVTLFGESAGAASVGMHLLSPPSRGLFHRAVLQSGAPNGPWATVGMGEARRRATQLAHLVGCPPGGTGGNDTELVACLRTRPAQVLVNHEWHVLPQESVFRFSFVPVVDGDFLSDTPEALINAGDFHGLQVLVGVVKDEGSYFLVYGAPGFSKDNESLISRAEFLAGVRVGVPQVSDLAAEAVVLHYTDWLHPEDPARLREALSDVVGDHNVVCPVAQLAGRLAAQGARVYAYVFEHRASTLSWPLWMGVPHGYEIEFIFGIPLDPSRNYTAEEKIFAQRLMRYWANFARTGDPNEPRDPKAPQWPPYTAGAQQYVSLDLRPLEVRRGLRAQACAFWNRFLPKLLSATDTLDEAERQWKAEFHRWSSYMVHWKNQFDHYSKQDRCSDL
Sequence of Thyrotropin-releasing hormone receptor (Homo sapiens) (P34981 whole entry, looked up): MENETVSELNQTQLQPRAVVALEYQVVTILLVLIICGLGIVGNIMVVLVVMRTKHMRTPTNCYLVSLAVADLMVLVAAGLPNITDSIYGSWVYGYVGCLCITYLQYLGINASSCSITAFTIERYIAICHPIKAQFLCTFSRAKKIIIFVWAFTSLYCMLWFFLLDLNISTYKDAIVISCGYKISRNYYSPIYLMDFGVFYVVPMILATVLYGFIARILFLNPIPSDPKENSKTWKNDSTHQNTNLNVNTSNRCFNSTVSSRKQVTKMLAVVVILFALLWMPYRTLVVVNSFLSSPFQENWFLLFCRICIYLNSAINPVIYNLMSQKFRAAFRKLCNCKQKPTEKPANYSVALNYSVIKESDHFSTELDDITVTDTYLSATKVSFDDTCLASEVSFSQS
Sequence of Nuclear receptor subfamily 1 group I member 2 (Homo sapiens) (O75469 whole entry, looked up): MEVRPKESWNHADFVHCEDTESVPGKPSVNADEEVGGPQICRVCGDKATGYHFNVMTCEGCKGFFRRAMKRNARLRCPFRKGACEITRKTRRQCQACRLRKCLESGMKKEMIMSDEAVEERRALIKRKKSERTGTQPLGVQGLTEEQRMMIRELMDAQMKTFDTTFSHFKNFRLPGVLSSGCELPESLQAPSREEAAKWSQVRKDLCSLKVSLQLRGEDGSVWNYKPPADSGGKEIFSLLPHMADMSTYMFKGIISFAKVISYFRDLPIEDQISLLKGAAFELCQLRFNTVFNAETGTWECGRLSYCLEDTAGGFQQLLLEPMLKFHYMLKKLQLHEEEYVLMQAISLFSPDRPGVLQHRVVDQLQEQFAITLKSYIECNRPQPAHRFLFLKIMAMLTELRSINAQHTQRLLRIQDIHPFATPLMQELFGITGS
Sequence of Nuclear receptor subfamily 1 group I member 2 (Rattus norvegicus) (Q9R1A7 whole entry, looked up): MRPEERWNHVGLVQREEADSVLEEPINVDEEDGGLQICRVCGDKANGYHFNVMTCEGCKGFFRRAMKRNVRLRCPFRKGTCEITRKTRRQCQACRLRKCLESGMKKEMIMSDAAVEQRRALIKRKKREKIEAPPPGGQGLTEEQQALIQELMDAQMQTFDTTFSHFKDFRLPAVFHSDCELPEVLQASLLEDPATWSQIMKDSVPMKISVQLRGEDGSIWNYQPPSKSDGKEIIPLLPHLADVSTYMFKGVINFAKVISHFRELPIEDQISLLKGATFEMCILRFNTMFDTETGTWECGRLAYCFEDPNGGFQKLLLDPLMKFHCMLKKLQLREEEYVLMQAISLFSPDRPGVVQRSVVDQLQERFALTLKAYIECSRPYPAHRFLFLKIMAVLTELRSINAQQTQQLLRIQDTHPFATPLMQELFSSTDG

C[As+](C)(C)CC(=O)[O-]
inactive: Potency [1] | Potency [2] | Potency [3] | Potency [4] | Potency [5] | Potency [6] | Potency [7] | outcome [8] | Potency [9] | Potency [10] | Potency [11] | Potency [12] | Potency [13] | Potency [14] | Potency [15] | Potency [16] | Potency [17]

BrCBr
inactive: Potency [1] | Potency [2] | Potency [3] | Potency [4] | Potency [5] | Potency [6] | Potency [7] | outcome [8] | Potency [9] | Potency [10] | Potency [11] | Potency [12] | Potency [13] | Potency [14] | Potency [15] | Potency [16] | Potency [17]

CC(C)CBr
inactive: Potency [1] | Potency [2] | Potency [3] | Potency [4] | Potency [5] | Potency [6] | Potency [7] | outcome [8] | Potency [9] | Potency [10] | Potency [12] | Potency [13] | Potency [14] | Potency [15] | Potency [16] | Potency [17]

COS(=O)(=O)c1ccc(C)cc1
inactive: Potency [1] | Potency [2] | Potency [3] | Potency [4] | Potency [5] | Potency [6] | Potency [7] | outcome [8] | Potency [9] | Potency [10] | Potency [11] | Potency [12] | Potency [13] | Potency [14] | Potency [15] | Potency [16] | Potency [17]

CCCCCCCCCCCCCN1CC(C)OC(C)C1 (stereo unspecified)
inactive: Potency [1] | Potency [2] | Potency [3] | Potency [4] | Potency [5] | Potency [6] | Potency [7] | outcome [8] | Potency [9] | Potency [10] | Potency [11] | Potency [12] | Potency [13] | Potency [14] | Potency [15] | Potency [16] | Potency [17]

CC(O)C#N (stereo unspecified)
inactive: Potency [1] | Potency [2] | Potency [3] | Potency [4] | Potency [5] | Potency [6] | Potency [7] | outcome [8] | Potency [9] | Potency [10] | Potency [12] | Potency [13] | Potency [14] | Potency [15] | Potency [16] | Potency [17]

COc1cc(N)c(Cl)cc1C(=O)NC1CN2CCC1CC2 (stereo unspecified)
inactive: Potency [1] | Potency [2] | Potency [3] | Potency [4] | Potency [5] | Potency [6] | Potency [7] | outcome [8] | Potency [9] | Potency [10] | Potency [11] | Potency [12] | Potency [13] | Potency [14] | Potency [15] | Potency [16] | max activation [18] -2.4% | Potency [19] | Potency [20]

CC(C)OS(C)(=O)=O
inactive: Potency [1] | Potency [2] | Potency [3] | Potency [4] | Potency [5] | Potency [6] | Potency [7] | outcome [8] | Potency [9] | Potency [10] | Potency [11] | Potency [12] | Potency [13] | Potency [14] | Potency [15] | Potency [16] | Potency [17]
